“And” between values parts separate entries of the source, which are not always exact repeats. Equal entries are not always repeated. This is part of a sample that, as a whole, favours compounds with a hit. Of some 79,000 tested, about 15% had one in any assay. The source made the active and inactive calls. Rule as the data show it: active = growth inhibition above about 70%; inactive = the rest.
Assay: NCI Yeast Anticancer Drug Screen. Data for the cln2 rad14 strain (AID 165);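 also: 0% = growth equal to vehicle treated cultures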
Conditions: S. cerevisiae cln2 rad14 strain, at 5.0 µM (retest, dose inferred, filed as 0.5), active compounds read high
Method in brief: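 Yeast strain cln2 rad14, bearing defects in cell cycle control and DNA repair, serves as the test system; values reflect growth inhibition compared with vehicle.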

SMILES | growth inhibition
COC(=O)CC1(C(=O)O)CC2(Cl)C(Cl)=C(Cl)C1(Cl)C2(Cl)Cl (configuration not stated) | 17% (inactive)
CCCCN(C)CC(C(C)=O)C(c1ccccc1)c1c(O)c2ccccc2oc1=O (configuration not stated) | 6% (inactive)
O=[n+]1c2ccccc2n([O-])c2ccccc21.[Cl][Ni][Cl] | 33% (inactive)
COc1ccc(C(Cc2ccc(Cl)c(Cl)c2)NCCO)cc1 (configuration not stated) | -2% (inactive)
O=C(N/N=C/c1cc(Cl)cc(Cl)c1[O-])c1ccccc1O.O=C(N/N=C/c1cc(Cl)cc(Cl)c1[O-])c1ccccc1O.[Zn+2] | 92% (active)
Oc1ccc(Cl)cc1Sc1cc(Cl)ccc1O | 98% (active) and 94% (active)
O=S(=O)([O-])[O-].[OH3+].[OH3+].[OH3+].[Ru+2].c1ccccc1 | -9% (inactive)
CCCCCC(Cn1ccnc1)c1ccc(Cl)cc1Cl (configuration not stated) | 72% (active)
CC1=C(CO)C(=O)OC(C(C)C2CCC3C4CC5OC56C(O)C(N5CC5)=CC(=O)C6(C)C4CCC23C)C1 (configuration not stated) | 23% (inactive)
CCCC[CH2][Sn]([CH2]CCCC)[CH2]CCCC.CCCC[CH2][Sn]([CH2]CCCC)[CH2]CCCC | 8% (inactive)
CCC[CH2][Sn]1([CH2]CCC)[O]C(=O)C(C(C)C)N=Cc2ccccc2[O]1 (configuration not stated) | 7% (inactive)
Oc1c(Cl)cc(-c2cc(Cl)c(O)c(Cl)c2)cc1Cl | 57% (inactive)
CC(=O)Nc1ccc(/C=N/N=C(/N)N[N+](=O)[O-])cc1 | -1% (inactive)
CC(Br)c1ccccc1 (configuration not stated) | 3% (inactive)
C[Si]1(C)CCCCC2(C1)C(=O)NC(=O)NC2=O | -3% (inactive)
CCCCCCCCCCCCCCCc1cccc(O)c1O | -4% (inactive)
CC1(C)OC2OC3C(CN(CCCl)Cc4ccccc4)OC(c4ccccc4)OC3C2O1 (configuration not stated) | -2% (inactive)
FC(F)(F)c1nc2ccc(SSc3ccc4nc(C(F)(F)F)[nH]c4c3)cc2[nH]1 | 8% (inactive)
O=[N+]([O-])c1csc([N+](=O)[O-])c1 | 75% (active)
CCc1cc2c(cc1-c1csc(C/C(N)=N/O)n1)C(C)(C)CCC2(C)C | 39% (inactive)
CCCCCCCC[N+](CCCC)(CCCC)CCCC (tested in a mixture with another compound) | 97% (active)
CCC[CH2][Sn]([CH2]CCC)([S]C#N)[S]C#N | 93% (active)
